Mtb hypoxia rep – Mtb hypoxia fluorescent reporter inhibition; M. tuberculosis hypoxia-regulated fluorescent reporter, fluorescence; AID 1159583; 300,000 compounds, 0.1% hits; fluorescence inhibition, % (concentration not given with the values); in the data active means fluorescence inhibition mostly above about 23%, no sharp cut-off; inactive means mostly below about 17%
Sa ugtP lethal – growth inhibition of S. aureus ugtP deletion strain; S. aureus RN4220 ugtP deletion, OD600 growth, 16 h; growth inhibition, % (no concentration beside the values); 330,000 compounds, 0.54% hits; in the data active means growth inhibition above about 68%;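 further: plate controls were untreated wells for no effect and antibiotic for full effect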
Rv3671c inh – Rv3671c (M. tuberculosis) protease inhibition | P9WHR9 | inhibition, % at 5.96 µM | 320,000 compounds, 0.048% hits; in the data active means inhibition above about 38%;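 further: extracellular domain of Rv3671c used as enzyme; 0% = enzyme with DMSO and 100% = no enzyme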
Target sequence (P9WHR9 whole entry, looked up, the tested form may be a part): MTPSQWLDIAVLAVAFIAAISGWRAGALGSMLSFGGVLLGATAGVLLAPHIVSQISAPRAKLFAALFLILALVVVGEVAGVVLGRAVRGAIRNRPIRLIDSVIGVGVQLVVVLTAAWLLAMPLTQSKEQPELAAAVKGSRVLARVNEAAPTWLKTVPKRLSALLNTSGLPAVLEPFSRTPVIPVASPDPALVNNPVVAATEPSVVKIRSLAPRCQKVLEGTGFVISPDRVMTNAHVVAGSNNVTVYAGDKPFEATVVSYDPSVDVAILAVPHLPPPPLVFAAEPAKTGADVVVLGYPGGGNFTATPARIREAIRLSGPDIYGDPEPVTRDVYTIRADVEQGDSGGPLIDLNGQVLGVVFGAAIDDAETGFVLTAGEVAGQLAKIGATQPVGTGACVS
Mtb bLac sens – beta-lactam sensitization of Mtb H37Rv | inhibition, % at 25 µM | AID 434955 | M. tuberculosis H37Rv growth with meropenem, percent inhibition | 330,000 compounds, 0.27% hits; call rule not given here;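 further: growth measured after seven days incubation then overnight dye step; 0% = bacteria only wells and 100% = bacteria with antibiotic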
UGM FP inh – blocks M. tuberculosis UGM enzyme. P9WIQ1. purified UGM, fluorescence polarization probe displacement. inhibition, % at 10 µM. 320,000 compounds, 0.06% hits. AID 504406; in the data active means inhibition above about 10%, passing the limit was not always enough; inconclusive means no clear call, values can overlap the other calls
Sa RN4220 lethal – kills Staphylococcus aureus RN4220; S. aureus RN4220 growth, OD600, 16 h; inhibition, % (concentration not given with the values); 330,000 compounds, 0.33% hits; AID 1259311; in the data active means inhibition above about 85%;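 further: plate controls were untreated cells for no effect and reference antibiotic for full effect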
* = called active by the depositor; ? = inconclusive; . = no result shown. Hits are enriched below; roughly 0.68% of the tested compounds scored in any of these assays.

SMILES	Mtb hypoxia rep	Sa ugtP lethal	Rv3671c inh	Mtb bLac sens	UGM FP inh	Sa RN4220 lethal
O=[N+]([O-])c1cc(Br)c(O)c(C=NNc2nc3ccccc3s2)c1	7	84*	.	.	.	67
Cc1onc(-c2ccccc2)c1C(=O)Nc1ncc([N+](=O)[O-])s1	23	82*	3	-4	1	80
CCOC1OC(C(=O)NC2CC2)=CC(C2CC2)C1CCCO (stereo not given)	4	-2	.	.	.	3
CCN1C(=O)C2C(c3ccc(C)cc3)N3C(=O)N(c4cccc(Cl)c4)C(=O)[C@@]3(CC)C2C1=O (stereo not given in full)	10	3	.	.	.	4
CCC1=C(OC(=O)N(CC)CC)N2C(=O)OC(=NCCc3c[nH]c4ccccc34)[C@]2(C)C2C1=CCC1C(=O)NC(=O)C12 (stereo not given in full)	7	1	.	.	.	5
CC(C)C(CO)N(Cc1cccc(F)c1)c1nc(Nc2cccc(Cl)c2)c2ncn(C(C)C)c2n1 (stereo not given)	15	7	.	.	.	-4
CCCCN(CC)c1nc(-c2ccncc2)nc2ccccc12	11	-15	1	77	-2	-9
Cc1cc(N2CCOCC2)ccc1C=C[N+](=O)[O-]	9	-3	.	.	.	14
COc1ccc(NC(=O)Nc2cccc3c2OC(CN(C)S(C)(=O)=O)C(C)CN(C(C)CO)C3=O)cc1 (stereo not given)	4	5	.	.	.	4
O=C1c2cccc3c(N4CCCCC4)ccc(c23)C(=O)N1c1cccc(O)c1	5	-3	-30	1	-3	0
Oc1cc2c(cc1C(c1ccc(Cl)c(Cl)c1)N1CCCC1)OCO2 (stereo not given)	4	87*	.	.	.	41
O=C(NC(CO)Cc1ccc([N+](=O)[O-])cc1)C(Cl)Cl (stereo not given)	.	99*	2	99	1	94*
Cc1cccnc1Nc1nc(-c2ccccn2)cs1	.	99*	6	99	-1	98*
O=C(OCC(=O)C12CC3CC(CC(C3)C1)C2)c1ccc(CO)cc1	25*	0	1	-2	-1	0
O=C(NC(=S)Nc1ccccc1N1CCOCC1)c1ccc(Br)cc1	5	94*	-4	-13	4	-8
O=C(COC(=O)c1ccccc1O)NC1CCCc2ccccc21 (stereo not given)	33*	-3	0	3	1	2
Cc1csc(NN=Cc2ccc(O)c([N+](=O)[O-])c2)n1	14	-18	.	.	.	10
NC(=O)c1ccccc1NC=CC(=O)c1cccs1	6	-14	.	.	.	2
Cc1ccccc1-[n+]1c(-c2ccccc2)cc(-c2ccccc2)cc1-c1ccccc1	.	101*	-3	99	1	100*
C[n+]1c2n(c3ccccc31)N=C(c1ccc(-c3ccccc3)cc1)CS2	6	101*	4	0	-1	100*
O=S1(=O)C=C(Sc2nnc(-c3ccccc3)o2)c2ccccc21	.	91*	5	100	-1	93*
O=C1Nc2ccccc2Nc2ccc([N+](=O)[O-])cc21	-5	10	-27	?	1	-3
O=[N+]([O-])c1c(Nc2cccc(O)c2)cc(Cl)c2nonc12	.	.	9	96	2	.
Cc1cccc(CSC(Nc2ccc(F)cc2)=C(C#N)C#N)c1	5	97*	2	-3	0	100*
COCc1cc(Sc2c(Cl)cccc2Cl)nc(-c2ccccc2)n1	.	85*	-2	3	2	-10
SMILES	Mtb hypoxia rep	Sa ugtP lethal	Rv3671c inh	Mtb bLac sens	UGM FP inh	Sa RN4220 lethal
CCC(CC)CN1C(Nc2ccccc2)=NCC1C (stereo not given)	5	-10	.	.	.	2
CC(=O)c1c(C)[nH]c(C(=O)Nc2nc(-c3ccc(Cl)cc3)cs2)c1C	15	90*	-16	70	5	71
COc1ccc(/C=C/C2=CCN(C)CC2)cc1	13	9	-2	0	-4	2
O=C(O)c1ccc(CN2C(=O)c3cccc4c([N+](=O)[O-])ccc(c34)C2=O)cc1	-1	97*	.	.	.	46
O=c1c2c(-c3ccccc3)csc2nc2c3ccccc3c(NCCN3CCOCC3)nn12	41*	60	.	.	.	91*
CC(=NN1CCCCCC1)c1c(O)n(-c2ccc(C)cc2)c(=O)[nH]c1=O	5	-2	.	.	.	8
CCOC(=O)c1c(NC(=O)CN2C(=O)N(C)C3(CCCCC3)C2=O)sc(C(=O)N(C)C)c1C	25*	-4	.	.	.	3
COc1ccc(N=Nc2nc3cc(Br)c(Br)cc3n2C)c(OC)c1	7	0	16	68	34*	7
COc1ccc(-n2c(C)ccc2-c2ccccc2)cn1	.	.	-7	-2	58*	.
CC(=O)OCCn1c(C)[n+](CCOC(C)=O)c2cc(Cl)c(Cl)cc21	13	10	-4	-8	1	2
Cc1ccc(O)c(C(=O)CC(=O)c2cccc(F)c2)c1	.	100*	3	99	2	78
CCn1cc(C(=O)O)c(=O)c2cc(F)c(N3CCN(C(=S)NC(=O)c4c(OC)cccc4OC)CC3)cc21	.	100*	7	68	2	98*
O=C(O)CCCN1C(=O)/C(=C/c2cn(-c3ccccc3)nc2-c2cccs2)SC1=S	0	83*	.	.	.	50
C=C1C(O)CC(C(C)C)N(CC(C)C)S1(=O)=O (stereo not given)	8	-1	.	.	.	3
O=C(COc1ccc(Cl)cc1)Nc1ncc([N+](=O)[O-])s1	-6	98*	.	.	.	100*
C#Cc1ccc(C2C=C(C(=O)OCC=C)OC(OCCCCO)C2)cc1 (stereo not given)	3	6	.	.	.	7
CN1CC2C(c3ccccc3)C3(c4ccc(C#N)cc4)CC2(C3)C1c1ccccc1 (stereo not given)	6	-3	.	.	.	-3
Fc1ccc(CSc2nnc(-c3ccccn3)o2)cc1	39*	6	.	13	-1	4
COc1ccc(-c2oc3ccc(-c4cc(OC)c(OC)c(OC)c4)cc3c2-c2ccc(OC)cc2)cc1	-5	4	-1	17	-4	11
O=C(NC(=S)Nc1ccccc1N1CCCCC1)c1ccc(F)cc1Cl	6	91*	-15	1	-1	-13
CCOc1ccc(Cc2c(Cl)nc(N)nc2Cl)cc1	-7	-2	-8	?	0	-2
c1ccc(CC2CN=C(Nc3ccccc3)N2CC2CCCCCC2)cc1 (stereo not given)	14	-28	.	.	.	3
NC(=O)C[C@H](NC(=O)c1ccc(Cl)cc1)C(=O)OCc1ccccc1	28*	3	8	0	1	3
CCC(=O)N1CCN(c2cc3c(cc2F)c(=O)c(C(=O)O)cn3CC)CC1	4	47	6	99	-1	44
COc1ccc(CCNC(=O)c2ccccc2)cc1	.	8	-8	-6	6	2

Compound activity deposited in PubChem BioAssay by several laboratories.
